# Test results published in PubChem BioAssay (NCI).
# The panel holds about 83,000 compounds, 20% with a hit somewhere; the sample as a whole holds those more often.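 Plates (96-well) were seeded with cells, treated with compound at one concentration, and incubated for 48 hours before percent growth was determined.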 Values without a mark were called inactive. Calls of active or inactive are those of the source.
# System: HOP-62 NSCLC
# Assay: NCI-60 one-dose screen, 48 h (100 = growth as untreated, 0 = no growth, -100 = all killed)
# Details: 10 µM unless noted
# Method: Growth inhibition of the HOP-62 human Non-Small Cell Lung tumor cell line is measured as a screen for anti-cancer activity. Cells are grown in 96 well plates and exposed to the test compound for 48 hours. Compounds are tested at a single concentration, which is 10^-5 M for most compounds. The reported endpoint is percent growth (GI% or GIPRCNT), where numbers from 0 - 100% represent growth inhibition, and numbers from -100% - 0 represent cell death. For example, a value of 40 represents 60% growth inhibition. A value of 0 means no net growth occurred over the course of the experiment. A value of -40 indicates 40% of cells at the beginning of the experiment died by the end of the experiment. A value of -100 means all cells are dead at the end of the experiment.
# NCI-60 Human Tumor Cell Lines Screen was performed using the standard one-dose NCI protocol, which is described in more detail at https://dtp.cancer.gov/discovery_development/nci-60/default.htm.
# Compounds with GIPRCNT values below 10 were considered active. Activity score was based on GIPRCNT using the following formula: […]
# Score is 0 for GIPRCNT values of 100 or above, 50 for GIPRCNT values of 0, and 100 for GIPRCNT values of -100.
row,Structure (SMILES),growth
1,Cc1ccc2oc(=O)cc(-c3sc(N4CCCCC4)nc3-c3ccccc3)c2c1,89.7%
2,Cn1cc(-c2nc(-c3cn(C)c4ncccc34)cs2)c2ccccc21,36.1%
3,COC(=O)[C@]12CC[C@@H](C)[C@H](C)[C@@H]1C1=CC[C@@H]3[C@@]4(C)C=C(O)C(=O)C(C)=C4CC[C@@]3(C)[C@]1(C)CC2,56.4%
4,N#CC1c2ccccc2-c2ccccc2N1C(=O)c1ccccc1 (stereo not given),48.7%
5,O=C1c2cc3c(cc2-c2c1c1ccc(Cl)cc1c(=O)n2C[C@H](O)[C@@H](O)[C@H](O)CO)OCO3,-43.1% (active)
6,O=[N+]([O-])c1ccc(N/N=C(\C(=N/Nc2ccc([N+](=O)[O-])cc2[N+](=O)[O-])c2ccccc2)c2ccccc2)c([N+](=O)[O-])c1,89.5%
7,CC(C)c1cc(C(=O)O)c(O)c(C(C)C)c1.CC(C)c1cc(C(=O)O)c(O)c(C(C)C)c1.[Mn],112%
8,CCCCC[C@H]1CC=C2C(=O)C(Cl)=C[C@@H]2CC=CCCCC(=O)O[C@@H](CCCCC)CC=C2C(=O)C(Cl)=C[C@@H]2CC=CCCCC(=O)O[C@@H](CCCCC)CC=C2C(=O)C(Cl)=C[C@@H]2CC=CCCCC(=O)O1,89.8% [8 µM]
9,C=C(C)[C@@H]1CC[C@]2(C(=O)N3CCCNCC3)CC[C@]3(C)[C@H](CC[C@@H]4[C@@]5(C)CCC(=O)C(C)(C)[C@@H]5CC[C@]43C)[C@@H]12,92.9%
10,COc1cc(/C=C/c2cc(/C=C/c3ccc(O)c(OC)c3)n(-c3ccccc3)c(=O)n2)ccc1O,85.8%
11,Nc1ccc(Br)cn1,101%
12,CCN(CC)CCCCCCNc1ccnc2cc(Cl)ccc12,82.6%
13,CC(C)(C)c1ccc(OP(=S)(N/N=C/c2ccccc2O)Oc2ccc(C(C)(C)C)cc2)cc1,91.7%
14,O=C1C=Cc2ncccc2C1=O,99.7%
15,COc1ccccc1-n1cnc(N)c1C(=O)c1cc(OC)c(OC)c(OC)c1,52.8%
16,Cn1cc(-c2csc(-c3c[nH]c4ccc(F)cc34)n2)c2cccnc21,43.2%
17,Nc1nc2c3ccncc3cc(-c3cccc(Cl)c3)c2c2cnccc12,44.1%
18,COc1ccc(-c2nc3ncccn3c2-c2nc3ccc(Br)cc3[nH]2)cc1,99.3%
19,c1cnc2[nH]cc(-c3csc(-c4cn(CCCN5CCCCC5)c5ccccc45)n3)c2c1,54.6%
20,Oc1ccc(Nc2ccccc2)cc1,104%

row,Structure (SMILES),growth
1,Brc1cnc2[nH]cc(-c3nnc(-c4ccccc4)o3)c2c1,85.2%
2,CC1c2ccccc2N(S(=O)(=O)c2ccccc2)C1C (stereo not given),95.4%
3,Cn1cc(-c2nc(-c3c[nH]c4ncccc34)cs2)c2cc(Br)ccc21,109%
4,Cc1ccc2c(c1)c1nc3cc(C)c(C)cc3nc1n2CCN(C)C,23.8%
5,CC(=O)Oc1ccccc1C(=O)/C=C/c1cccc([N+](=O)[O-])c1,99.2%
6,O=C1C(=O)N(CCCCn2cc(-c3ccccc3)nn2)c2ccccc21,106%
7,Cn1cc(-c2csc(-c3cn(CCN)c4ccccc34)n2)c2cccnc21,40.1%
8,COc1ccc(-c2cc(/C=C/C(=O)c3ccc(OC)c(OC)c3)[nH]n2)cc1,8.64% (active)
9,Cc1cc(N(CCCNc2ccnc3cc(Cl)ccc23)Cc2ccco2)nc(Cl)n1,41.6%
10,COc1ccc2c(c1)C/C(=C\c1cc(-c3ccc4c(c3)OCO4)n[nH]1)C2=O,102%
11,O=C1NC(=Nc2ccc(S(=O)(=O)Nc3nccs3)cc2)S/C1=C\c1coc2ccccc2c1=O,99.5%
12,Cc1ccc(Cc2cnc(NC(=O)/C=C/c3cccc(C)c3)s2)cc1,18.5%
13,CCN1CCN(C(=O)[C@]23CCC(C)(C)C[C@@H]2C2=CC[C@@H]4[C@@]5(C)C/C(=C/c6ccncc6)C(=O)C(C)(C)[C@@H]5CC[C@@]4(C)[C@]2(C)CC3)CC1,-66.9% (active)
14,COc1cc(-c2cc3ncccc3c3[nH]c(=O)c4cccnc4c23)cc(OC)c1OC,30.3%
15,COc1ccc2c(c1)c(-c1nc(-c3cn(C)c4ncccc34)cs1)cn2CCCN1CCCCC1,74.9%
16,Clc1ccc2[nH]cc(-c3nc(-c4c[nH]c5ncccc45)cs3)c2c1,54.1%
17,CCc1cccc(CC)c1NC(=O)c1sc2nc3c(cc2c1N)CCCC3,50.5%
18,Clc1ccc2c(NCCNc3nc(-c4ccccc4)cc(-c4ccccc4)n3)ccnc2c1,-73.6% (active)
19,Cc1cc(C)nc(NC(N)=NCCc2ccccc2)n1,52.4%
20,C#Cc1cccc(NC(=O)C2CCCN(C(=O)CCl)C2)c1 (stereo not given),87.8% [8.25 µM]
